Where “and” joins values, the source holds several entries; their conditions need not be identical. Equal values may be shown once. About 83,000 compounds went through this panel and 20% of them were active in at least one assay; those are over-represented in the sample as a whole.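 The test compound was applied at a single concentration to cells in 96-well plates for 48 hours, and percent growth was recorded.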 Calls of active or inactive are those of the source. Rule for the calls: active = growth percent below 10; inactive = the rest.

In this assay the test system is MDA-MB-468 breast. Kind of assay: NCI-60 one-dose screen, 48 h (100 = growth as untreated, 0 = no growth, -100 = all killed). The conditions noted are these: 10 µM unless noted.
Consider `COC(=O)/C=C1/SC(=Nc2cccc(Cl)c2)N(CCc2c[nH]c3ccc(O)cc23)C1=O`, for which the growth was 24.7% (inactive).

As to `COc1ccc(S(=O)(=O)n2ccc(-c3ccc4c(c3)CCC(C)(C)O4)n2)cc1OC`, the growth was 28.4% (inactive).

As to `O=C1Nc2ccccc2C12CC(c1ccc(Cl)cc1)=NN2` (stereo unspecified), the growth was 110% (inactive).

For the compound `O=c1[nH]c(N2CCC(Cc3ccccc3)CC2)nc2sc3c(c12)CCCC3`, the growth is 104% (inactive).

For `COc1ccc(/C=C\C(=O)/C=C/c2ccc(OC)cc2)cc1`, the growth was 18.7% (inactive).

For the compound `Nc1nccc(Nc2ccccc2)n1`, the growth was 116% (inactive).

Regarding `O=C(CSSCC(=O)c1ccc(Cl)cc1)c1ccc(Cl)cc1`, the growth was 74.8% (inactive).

For `Cc1c(Cl)cccc1S(=O)(=O)Nc1ccc2c(c1)C(=O)N(C1CCC(=O)NC1=O)C2=O` (stereo unspecified), the growth was 27.2% (inactive).

`CCc1nc2cc(/C=C/C(=O)NO)ccc2c(=O)n1CCc1ccc(F)cc1`: the growth was -11.6% (active).

`COc1cc(CNCCN2C(=O)c3ccc4c5c(ccc(c35)C2=O)C(=O)N(CCNCc2cc(OC)c(OC)c(OC)c2)C4=O)cc(OC)c1OC`: the growth was -91.6% (active).

In the case of `O=C(Cc1ccc(/C=C/C(=O)c2ncc[nH]2)cc1)Nc1ccc(C(F)(F)F)cc1`, the growth was 15.1% (inactive).

On to `COc1ccc(/C(C)=C(/c2ccc(OCCCN(C)C)cc2)c2ccc(OC(=O)c3ccccc3)cc2)cc1`, for which the growth was 94.9% (inactive).

Take `C[C@@H]1O[C@@H](O[C@@H]2C[C@H](c3ccc4c(c3O)C(=O)C3=C(C4=O)[C@@]4(O)C(=O)C[C@](C)(O)C[C@@]4(O)C=C3)O[C@H](C)[C@H]2O)C[C@H](O)[C@@H]1O`: the growth was 106% (inactive).

`COC(=O)CNC(=O)[C@H](Cc1ccccc1)NCc1ccncc1`: the growth is 97.4% (inactive).

On to `Cc1cc(C)c(O)c(CNCCCNCc2cc(C)cc(C)c2O)c1`, for which the growth was 7.95% (active).

In the case of `COc1ccc(/C=C\c2nc3ccccc3s2)cc1OP(=O)(O)O`, the growth was 12.4% (inactive).

Take `COc1ccc(C(=O)c2ccc(OC)c(OC)c2OC)cc1`: the growth was -7.95% (active) and -19% (active).

In the case of `Cn1c(=O)c2c(nc(N/N=C/c3ccccc3Cl)n2C)n(C)c1=O`, the growth is 102% (inactive).

Turning to `O=S(=O)(NCCCNc1nccc(-c2c(-c3ccc(F)c(O)c3)nc3sccn23)n1)c1ccc(Cl)cc1`, the growth is 82.8% (inactive).

For the compound `N#Cc1ccc(-c2ccc3c(c2)NC(=O)/C3=C\c2ccc[nH]2)cc1`, the growth is -18.2% (active).

Turning to `O=c1c2c(=NCCCN3CCCC3)cc3c(=O)n(CCCN4CCCC4)c(=O)c4c(NCCCN5CCCC5)cc(c(O)n1CCCN1CCCC1)c2c4-3`, the growth is -62.2% (active).

For the compound `Nc1ccc2ccc(NS(=O)(=O)N3CCCCC3)cc2c1`, the growth is 7.79% (active).

On to `N#Cc1ccc(N2Cc3cc(Cl)ccc3OC3=C2C(=O)N(Cc2ccccc2)C3=O)cc1`, for which the growth is -64.2% (active).

For the compound `CC(=O)Cc1cc(-c2cc(CC(C)=O)[nH]n2)n[nH]1`, the growth is 103% (inactive).

With `Nc1nc(N=Nc2ccc(O)cc2)cc(=O)[nH]1`, the growth was 91.5% (inactive).

For `O=C1/C(=C/c2c[nH]c(=O)[nH]c2=O)SC(=S)N1Cc1ccccc1`, the growth was 109% (inactive).
